# From ChEMBL document CHEMBL1961873, “Compounds: GSK PKIS; Assays: Nanosyn kinase panel” (2012)
# Columns and labels:
# [1] = target: T1, Ephrin type-B receptor 2 (Homo sapiens) (UniProt P29323); conditions: at 1 µM
# T1 sequence (whole entry): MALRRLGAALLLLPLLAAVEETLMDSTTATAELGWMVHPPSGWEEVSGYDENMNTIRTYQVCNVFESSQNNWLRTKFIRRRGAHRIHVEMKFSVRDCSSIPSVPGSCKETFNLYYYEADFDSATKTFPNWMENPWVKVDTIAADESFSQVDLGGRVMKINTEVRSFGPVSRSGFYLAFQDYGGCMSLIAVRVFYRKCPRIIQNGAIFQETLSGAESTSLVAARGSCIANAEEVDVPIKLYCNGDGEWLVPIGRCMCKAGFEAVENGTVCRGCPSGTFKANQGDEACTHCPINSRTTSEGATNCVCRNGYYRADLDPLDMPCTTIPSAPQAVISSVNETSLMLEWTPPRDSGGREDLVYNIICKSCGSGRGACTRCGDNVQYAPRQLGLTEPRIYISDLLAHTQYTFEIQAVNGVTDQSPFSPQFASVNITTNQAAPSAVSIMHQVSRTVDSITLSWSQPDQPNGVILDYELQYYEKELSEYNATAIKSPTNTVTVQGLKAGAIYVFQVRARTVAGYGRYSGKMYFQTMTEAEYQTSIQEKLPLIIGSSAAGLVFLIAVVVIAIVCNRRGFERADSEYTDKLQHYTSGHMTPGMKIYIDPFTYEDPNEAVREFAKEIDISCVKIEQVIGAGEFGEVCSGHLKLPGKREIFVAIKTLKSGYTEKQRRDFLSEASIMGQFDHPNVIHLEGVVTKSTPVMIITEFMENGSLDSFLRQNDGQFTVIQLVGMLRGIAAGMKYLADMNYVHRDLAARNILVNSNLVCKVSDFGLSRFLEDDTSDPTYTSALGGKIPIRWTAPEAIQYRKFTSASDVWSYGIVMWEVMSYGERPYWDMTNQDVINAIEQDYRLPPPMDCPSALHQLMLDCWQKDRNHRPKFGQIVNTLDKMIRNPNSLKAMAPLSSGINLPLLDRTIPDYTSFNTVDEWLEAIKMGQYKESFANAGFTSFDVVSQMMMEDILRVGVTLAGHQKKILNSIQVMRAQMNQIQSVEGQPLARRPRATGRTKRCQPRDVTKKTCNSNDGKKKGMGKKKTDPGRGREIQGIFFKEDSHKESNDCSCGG
# [2] = target: T2, Ephrin type-B receptor 3 (Homo sapiens) (UniProt P54753); conditions: at 0.1 µM
# T2 sequence (whole entry): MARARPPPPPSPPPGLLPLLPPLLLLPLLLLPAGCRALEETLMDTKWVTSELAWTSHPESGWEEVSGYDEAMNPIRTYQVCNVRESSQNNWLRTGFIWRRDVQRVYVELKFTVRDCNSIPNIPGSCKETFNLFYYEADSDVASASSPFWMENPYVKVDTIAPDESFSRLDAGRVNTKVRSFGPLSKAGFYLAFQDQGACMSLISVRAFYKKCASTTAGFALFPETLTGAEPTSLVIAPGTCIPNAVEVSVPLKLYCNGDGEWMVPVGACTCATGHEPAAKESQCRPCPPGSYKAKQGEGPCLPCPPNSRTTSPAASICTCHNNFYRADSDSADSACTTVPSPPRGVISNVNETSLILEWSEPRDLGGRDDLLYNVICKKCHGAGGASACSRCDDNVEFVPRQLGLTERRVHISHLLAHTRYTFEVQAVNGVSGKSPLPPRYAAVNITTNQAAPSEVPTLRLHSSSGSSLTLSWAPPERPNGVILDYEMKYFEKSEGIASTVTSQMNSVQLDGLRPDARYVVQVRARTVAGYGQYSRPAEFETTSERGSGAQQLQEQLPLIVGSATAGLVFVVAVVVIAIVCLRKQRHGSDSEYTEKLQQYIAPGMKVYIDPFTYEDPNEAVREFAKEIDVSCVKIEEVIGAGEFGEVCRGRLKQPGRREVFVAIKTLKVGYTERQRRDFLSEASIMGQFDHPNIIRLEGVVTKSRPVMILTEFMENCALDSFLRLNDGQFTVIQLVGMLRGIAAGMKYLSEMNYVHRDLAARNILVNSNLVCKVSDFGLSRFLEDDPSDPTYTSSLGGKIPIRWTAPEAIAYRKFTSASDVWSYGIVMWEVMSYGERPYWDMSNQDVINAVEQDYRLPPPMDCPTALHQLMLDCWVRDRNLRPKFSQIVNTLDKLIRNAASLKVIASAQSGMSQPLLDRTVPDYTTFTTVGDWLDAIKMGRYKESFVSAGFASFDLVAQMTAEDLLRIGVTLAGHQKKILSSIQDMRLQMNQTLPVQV
# [3] = target: T2, Ephrin type-B receptor 3 (Homo sapiens); conditions: at 1 µM
# [4] = target: T3, Ephrin type-B receptor 4 (Homo sapiens) (UniProt P54760); conditions: at 0.1 µM
# T3 sequence (whole entry): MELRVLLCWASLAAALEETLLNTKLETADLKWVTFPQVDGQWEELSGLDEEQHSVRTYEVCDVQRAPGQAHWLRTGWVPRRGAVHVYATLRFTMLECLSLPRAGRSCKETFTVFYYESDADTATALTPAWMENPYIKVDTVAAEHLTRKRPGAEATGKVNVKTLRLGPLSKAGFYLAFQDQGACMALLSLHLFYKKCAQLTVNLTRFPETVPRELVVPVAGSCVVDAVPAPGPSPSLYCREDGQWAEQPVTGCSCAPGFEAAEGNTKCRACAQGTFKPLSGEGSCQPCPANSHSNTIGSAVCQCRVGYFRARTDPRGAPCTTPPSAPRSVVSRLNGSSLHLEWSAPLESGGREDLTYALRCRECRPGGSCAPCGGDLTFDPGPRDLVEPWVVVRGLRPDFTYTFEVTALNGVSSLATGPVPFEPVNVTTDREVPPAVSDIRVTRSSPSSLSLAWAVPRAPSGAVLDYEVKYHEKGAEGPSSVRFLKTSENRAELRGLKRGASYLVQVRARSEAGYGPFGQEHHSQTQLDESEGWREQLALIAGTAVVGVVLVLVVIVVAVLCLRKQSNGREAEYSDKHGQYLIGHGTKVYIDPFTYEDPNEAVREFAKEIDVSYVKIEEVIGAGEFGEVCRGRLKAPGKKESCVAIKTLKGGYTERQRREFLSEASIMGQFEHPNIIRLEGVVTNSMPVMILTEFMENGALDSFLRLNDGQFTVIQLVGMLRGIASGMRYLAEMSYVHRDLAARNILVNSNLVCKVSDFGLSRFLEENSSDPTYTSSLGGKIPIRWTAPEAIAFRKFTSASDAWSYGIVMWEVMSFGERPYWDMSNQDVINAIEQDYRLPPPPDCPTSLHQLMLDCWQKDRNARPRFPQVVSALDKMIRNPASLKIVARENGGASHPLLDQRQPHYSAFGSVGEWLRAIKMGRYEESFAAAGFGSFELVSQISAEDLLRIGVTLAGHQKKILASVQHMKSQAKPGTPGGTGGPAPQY
# [5] = target: T3, Ephrin type-B receptor 4 (Homo sapiens); conditions: at 1 µM
# [6] = target: Receptor tyrosine-protein kinase erbB-2 (Homo sapiens) (UniProt P04626); conditions: at 0.1 µM
# Sequence of Receptor tyrosine-protein kinase erbB-2 (Homo sapiens) (P04626 whole entry): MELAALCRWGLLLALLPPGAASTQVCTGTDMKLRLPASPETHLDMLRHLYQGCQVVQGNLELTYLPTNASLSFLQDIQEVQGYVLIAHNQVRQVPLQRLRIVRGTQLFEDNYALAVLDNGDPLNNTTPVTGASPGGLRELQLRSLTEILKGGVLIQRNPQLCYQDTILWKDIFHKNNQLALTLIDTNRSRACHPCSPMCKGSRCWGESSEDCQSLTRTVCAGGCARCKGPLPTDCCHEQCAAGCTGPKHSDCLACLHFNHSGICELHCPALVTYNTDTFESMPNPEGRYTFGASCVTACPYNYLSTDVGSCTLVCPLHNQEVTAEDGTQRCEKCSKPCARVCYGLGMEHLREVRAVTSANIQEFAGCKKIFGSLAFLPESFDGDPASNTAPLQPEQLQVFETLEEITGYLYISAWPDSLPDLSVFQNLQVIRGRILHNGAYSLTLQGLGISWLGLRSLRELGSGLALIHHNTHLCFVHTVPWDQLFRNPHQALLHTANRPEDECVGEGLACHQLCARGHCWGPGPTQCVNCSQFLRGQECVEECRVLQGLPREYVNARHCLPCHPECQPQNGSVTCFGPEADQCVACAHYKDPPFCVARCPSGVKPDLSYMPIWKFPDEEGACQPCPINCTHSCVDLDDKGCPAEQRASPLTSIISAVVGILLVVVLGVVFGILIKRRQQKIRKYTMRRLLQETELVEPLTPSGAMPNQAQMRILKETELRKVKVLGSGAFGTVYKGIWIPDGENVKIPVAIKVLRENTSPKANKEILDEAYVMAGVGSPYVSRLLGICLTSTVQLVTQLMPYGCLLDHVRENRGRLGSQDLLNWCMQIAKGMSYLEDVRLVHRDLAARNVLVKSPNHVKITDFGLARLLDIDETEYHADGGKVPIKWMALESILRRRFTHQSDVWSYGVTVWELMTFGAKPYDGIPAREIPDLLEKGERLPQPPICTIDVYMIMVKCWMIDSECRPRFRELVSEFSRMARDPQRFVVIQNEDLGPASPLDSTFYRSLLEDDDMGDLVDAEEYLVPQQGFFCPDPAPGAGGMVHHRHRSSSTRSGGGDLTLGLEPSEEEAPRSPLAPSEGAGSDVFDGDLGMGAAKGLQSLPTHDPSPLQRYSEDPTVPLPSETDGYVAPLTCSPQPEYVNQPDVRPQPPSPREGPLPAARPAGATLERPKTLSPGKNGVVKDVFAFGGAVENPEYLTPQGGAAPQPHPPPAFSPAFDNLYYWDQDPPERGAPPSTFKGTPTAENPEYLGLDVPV
# [7] = target: Receptor tyrosine-protein kinase erbB-2 (Homo sapiens) (UniProt P04626); conditions: at 1 µM
# [8] = target: Receptor tyrosine-protein kinase erbB-4 (Homo sapiens) (UniProt Q15303); conditions: at 0.1 µM
# Sequence of Receptor tyrosine-protein kinase erbB-4 (Homo sapiens) (Q15303 whole entry): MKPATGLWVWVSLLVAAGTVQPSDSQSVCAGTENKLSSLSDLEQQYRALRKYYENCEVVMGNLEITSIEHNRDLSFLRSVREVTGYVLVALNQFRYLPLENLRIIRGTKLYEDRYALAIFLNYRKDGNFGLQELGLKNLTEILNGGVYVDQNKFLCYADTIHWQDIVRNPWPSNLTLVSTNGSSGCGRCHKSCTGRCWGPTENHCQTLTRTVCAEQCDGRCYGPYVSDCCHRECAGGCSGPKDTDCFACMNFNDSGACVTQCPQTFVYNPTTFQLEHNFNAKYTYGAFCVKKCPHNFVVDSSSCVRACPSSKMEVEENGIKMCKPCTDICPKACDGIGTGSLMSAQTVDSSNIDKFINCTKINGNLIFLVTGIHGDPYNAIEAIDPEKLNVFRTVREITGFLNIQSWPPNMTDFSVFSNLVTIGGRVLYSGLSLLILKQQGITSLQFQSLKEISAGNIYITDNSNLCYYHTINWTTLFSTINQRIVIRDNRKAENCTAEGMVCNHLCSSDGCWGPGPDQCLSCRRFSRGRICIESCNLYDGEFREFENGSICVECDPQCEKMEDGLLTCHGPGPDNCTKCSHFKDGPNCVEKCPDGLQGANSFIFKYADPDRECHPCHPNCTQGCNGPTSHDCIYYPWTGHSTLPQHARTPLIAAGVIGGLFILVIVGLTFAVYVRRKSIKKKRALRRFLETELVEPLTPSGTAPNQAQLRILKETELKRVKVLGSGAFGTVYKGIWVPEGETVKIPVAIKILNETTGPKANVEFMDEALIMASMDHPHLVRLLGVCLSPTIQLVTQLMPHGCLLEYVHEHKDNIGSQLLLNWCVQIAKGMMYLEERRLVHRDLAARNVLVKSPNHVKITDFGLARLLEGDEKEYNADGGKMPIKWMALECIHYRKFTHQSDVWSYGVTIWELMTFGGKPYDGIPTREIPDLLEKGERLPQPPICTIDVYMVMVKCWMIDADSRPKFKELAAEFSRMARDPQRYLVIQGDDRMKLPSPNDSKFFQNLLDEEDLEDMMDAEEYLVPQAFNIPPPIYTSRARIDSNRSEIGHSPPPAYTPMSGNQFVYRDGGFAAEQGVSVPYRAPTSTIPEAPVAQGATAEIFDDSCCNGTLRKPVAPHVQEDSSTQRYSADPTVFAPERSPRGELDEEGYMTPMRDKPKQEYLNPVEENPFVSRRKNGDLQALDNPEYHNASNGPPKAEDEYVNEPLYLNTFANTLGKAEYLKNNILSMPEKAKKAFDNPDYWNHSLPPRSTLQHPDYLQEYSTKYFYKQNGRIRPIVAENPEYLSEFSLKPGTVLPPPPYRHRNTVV
# [9] = target: Receptor tyrosine-protein kinase erbB-4 (Homo sapiens) (UniProt Q15303); conditions: at 1 µM
# [10] = target: Tyrosine-protein kinase Fer (Homo sapiens) (UniProt P16591); conditions: at 0.1 µM
# [11] = target: Tyrosine-protein kinase Fer (Homo sapiens) (UniProt P16591); conditions: at 1 µM
# [12] = target: Tyrosine-protein kinase Fes/Fps (Homo sapiens) (UniProt P07332); conditions: at 0.1 µM
# Sequence of Tyrosine-protein kinase Fes/Fps (Homo sapiens) (P07332 whole entry): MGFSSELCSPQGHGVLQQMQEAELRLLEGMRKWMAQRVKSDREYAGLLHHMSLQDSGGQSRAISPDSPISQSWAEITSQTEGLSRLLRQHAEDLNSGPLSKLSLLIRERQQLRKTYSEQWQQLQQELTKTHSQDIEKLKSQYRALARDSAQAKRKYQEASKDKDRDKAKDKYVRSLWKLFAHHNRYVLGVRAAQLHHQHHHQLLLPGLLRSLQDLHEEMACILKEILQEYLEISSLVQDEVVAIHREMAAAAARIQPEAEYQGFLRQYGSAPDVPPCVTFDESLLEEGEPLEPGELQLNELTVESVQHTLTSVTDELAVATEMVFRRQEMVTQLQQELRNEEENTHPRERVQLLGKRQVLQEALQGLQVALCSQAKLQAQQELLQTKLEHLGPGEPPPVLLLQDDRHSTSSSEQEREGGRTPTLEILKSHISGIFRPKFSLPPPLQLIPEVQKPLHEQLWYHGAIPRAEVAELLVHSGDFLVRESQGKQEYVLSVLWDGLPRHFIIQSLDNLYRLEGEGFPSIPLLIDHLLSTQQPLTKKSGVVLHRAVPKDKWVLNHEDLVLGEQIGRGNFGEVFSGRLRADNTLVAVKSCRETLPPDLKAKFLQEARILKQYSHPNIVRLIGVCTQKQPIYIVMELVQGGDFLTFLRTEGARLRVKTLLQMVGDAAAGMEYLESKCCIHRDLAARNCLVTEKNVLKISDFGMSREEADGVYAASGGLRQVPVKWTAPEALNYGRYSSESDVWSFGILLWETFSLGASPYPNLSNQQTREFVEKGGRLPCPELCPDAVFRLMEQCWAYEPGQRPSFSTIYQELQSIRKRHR
# [13] = target: Tyrosine-protein kinase Fes/Fps (Homo sapiens) (UniProt P07332); conditions: at 1 µM
# [14] = target: Fibroblast growth factor receptor 1 (Homo sapiens) (UniProt P11362); conditions: at 0.1 µM
# Sequence of Fibroblast growth factor receptor 1 (Homo sapiens) (P11362 22-822 limits assumed): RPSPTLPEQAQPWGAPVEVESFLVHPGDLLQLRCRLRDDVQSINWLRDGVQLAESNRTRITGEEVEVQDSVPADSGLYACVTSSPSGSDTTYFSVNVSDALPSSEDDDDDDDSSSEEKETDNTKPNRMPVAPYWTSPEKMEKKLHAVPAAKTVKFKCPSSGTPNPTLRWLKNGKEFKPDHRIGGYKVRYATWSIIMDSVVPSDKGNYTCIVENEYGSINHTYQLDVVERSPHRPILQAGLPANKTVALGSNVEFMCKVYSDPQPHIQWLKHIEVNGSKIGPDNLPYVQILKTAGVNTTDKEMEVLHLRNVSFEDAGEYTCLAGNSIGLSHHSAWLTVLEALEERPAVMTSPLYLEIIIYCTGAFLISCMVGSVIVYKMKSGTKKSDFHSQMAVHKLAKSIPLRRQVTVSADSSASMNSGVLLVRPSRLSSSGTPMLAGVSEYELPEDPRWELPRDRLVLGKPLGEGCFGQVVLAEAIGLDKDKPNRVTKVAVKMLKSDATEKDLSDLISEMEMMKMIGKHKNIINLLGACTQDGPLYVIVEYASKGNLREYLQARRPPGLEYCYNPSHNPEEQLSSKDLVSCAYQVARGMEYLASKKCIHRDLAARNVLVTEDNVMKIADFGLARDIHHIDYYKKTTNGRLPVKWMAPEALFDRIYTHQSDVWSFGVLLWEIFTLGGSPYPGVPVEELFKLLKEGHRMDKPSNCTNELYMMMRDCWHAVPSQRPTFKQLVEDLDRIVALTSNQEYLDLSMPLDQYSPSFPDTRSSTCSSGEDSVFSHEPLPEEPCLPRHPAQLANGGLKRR
# [15] = target: Fibroblast growth factor receptor 1 (Homo sapiens) (UniProt P11362); conditions: at 1 µM
# [16] = target: Fibroblast growth factor receptor 2 (Homo sapiens) (UniProt P21802); conditions: at 0.1 µM
# Sequence of Fibroblast growth factor receptor 2 (Homo sapiens) (P21802 22-821 limits assumed): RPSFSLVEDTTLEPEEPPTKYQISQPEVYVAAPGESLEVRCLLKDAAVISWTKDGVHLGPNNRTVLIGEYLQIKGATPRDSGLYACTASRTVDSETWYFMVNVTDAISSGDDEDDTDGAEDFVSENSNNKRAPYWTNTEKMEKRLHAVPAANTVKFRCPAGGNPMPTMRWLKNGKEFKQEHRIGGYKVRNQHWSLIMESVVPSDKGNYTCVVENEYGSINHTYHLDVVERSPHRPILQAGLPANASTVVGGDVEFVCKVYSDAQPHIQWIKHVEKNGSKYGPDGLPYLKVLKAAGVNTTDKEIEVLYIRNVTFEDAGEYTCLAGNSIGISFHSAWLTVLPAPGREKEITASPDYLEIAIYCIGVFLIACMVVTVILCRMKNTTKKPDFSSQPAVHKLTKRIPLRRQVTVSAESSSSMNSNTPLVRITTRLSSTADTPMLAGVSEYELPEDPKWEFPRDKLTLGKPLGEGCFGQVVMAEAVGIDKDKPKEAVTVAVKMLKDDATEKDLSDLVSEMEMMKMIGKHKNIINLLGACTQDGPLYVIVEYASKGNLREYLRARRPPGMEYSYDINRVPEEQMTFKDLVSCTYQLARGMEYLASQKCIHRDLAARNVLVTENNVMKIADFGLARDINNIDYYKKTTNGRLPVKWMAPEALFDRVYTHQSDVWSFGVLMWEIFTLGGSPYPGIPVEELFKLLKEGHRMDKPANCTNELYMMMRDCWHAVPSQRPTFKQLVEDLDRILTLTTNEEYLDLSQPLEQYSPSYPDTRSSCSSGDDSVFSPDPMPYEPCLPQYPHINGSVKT
# [17] = target: Fibroblast growth factor receptor 2 (Homo sapiens) (UniProt P21802); conditions: at 1 µM
# [18] = target: Fibroblast growth factor receptor 3 (Homo sapiens) (UniProt P22607); conditions: at 0.1 µM
# [19] = target: Fibroblast growth factor receptor 3 (Homo sapiens) (UniProt P22607); conditions: at 1 µM
# [20] = target: Fibroblast growth factor receptor 4 (Homo sapiens) (UniProt P22455); conditions: at 0.1 µM;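 further: values are mean percent inhibition of FGFR4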
smiles,measurement,setting,value
Cc1nnc(-c2ccc(C)c(-c3ccc(C(=O)NCc4ccc(Cl)cc4)cc3)c2)o1,inhibition,[1],2.23%
same,inhibition,[2],1.15%
same,inhibition,[3],-1.34%
same,inhibition,[4],-0.5%
same,inhibition,[5],-2.62%
same,inhibition,[6],5.39%
same,inhibition,[7],4.99%
same,inhibition,[8],3.42%
same,inhibition,[9],7.48%
same,inhibition,[10],3.34%
same,inhibition,[11],3.71%
same,inhibition,[12],2.32%
same,inhibition,[13],1.83%
same,inhibition,[14],-2.72%
same,inhibition,[15],-1.85%
same,inhibition,[16],0.07%
same,inhibition,[17],11.1%
same,inhibition,[18],1.78%
same,inhibition,[19],-1.81%
COc1ccc2cc(-c3c(-c4ccncc4)nc(-c4ccc([S+](C)[O-])cc4C)n3C)ccc2c1 (stereo unspecified),inhibition,[1],19.7%
same,inhibition,[2],4.06%
same,inhibition,[3],14.6%
same,inhibition,[4],4.17%
same,inhibition,[5],22.5%
same,inhibition,[6],1.42%
same,inhibition,[7],5.05%
same,inhibition,[8],9.39%
same,inhibition,[9],37.1%
same,inhibition,[10],1.31%
same,inhibition,[11],3.2%
same,inhibition,[12],-0.52%
same,inhibition,[13],-1.2%
same,inhibition,[14],-0.12%
same,inhibition,[15],2.93%
same,inhibition,[16],-0.56%
same,inhibition,[17],2.09%
same,inhibition,[18],1.3%
same,inhibition,[19],3.02%
same,inhibition,[20],2.92%
COc1cc2ncn(-c3cc(OCCc4ccccc4)c(C(N)=O)s3)c2cc1OC,inhibition,[1],6.52%
same,inhibition,[2],2.67%
same,inhibition,[3],2.11%
same,inhibition,[4],2.03%
same,inhibition,[5],2.56%
same,inhibition,[6],2.58%
same,inhibition,[7],2.47%
same,inhibition,[8],13.8%
same,inhibition,[9],13.1%
same,inhibition,[10],4.91%
same,inhibition,[11],1.49%
same,inhibition,[12],1.6%
same,inhibition,[13],1.71%
same,inhibition,[14],14.8%
same,inhibition,[15],2.62%
same,inhibition,[16],1.97%
same,inhibition,[17],3.63%
same,inhibition,[18],2.83%
same,inhibition,[19],2.85%
same,inhibition,[20],-0.14%
CN(c1ccc(NC(=O)Nc2c(Cl)cccc2Cl)cc1)c1ccnc(Nc2cccc(CS(C)(=O)=O)c2)n1,inhibition,[1],27.3%
same,inhibition,[2],2.02%
same,inhibition,[3],4.62%
same,inhibition,[4],2.86%
same,inhibition,[5],8.72%
same,inhibition,[6],1.88%
same,inhibition,[7],7.2%
same,inhibition,[8],11.2%
same,inhibition,[9],17.1%
same,inhibition,[10],51.9%
same,inhibition,[11],77.2%
same,inhibition,[12],11.1%
same,inhibition,[13],22.5%
same,inhibition,[14],6.14%
same,inhibition,[15],-0.4%
same,inhibition,[16],3.91%
same,inhibition,[17],13.4%
same,inhibition,[18],0.14%
same,inhibition,[19],5.59%
same,inhibition,[20],2.62%
Cc1ccc(C(=O)NC(C)C)cc1-c1ccc(C(=O)NCC2CC2)cc1,inhibition,[1],0.35%
same,inhibition,[2],-7.05%
same,inhibition,[3],-4.82%
same,inhibition,[4],-0.32%
same,inhibition,[5],-2.91%
same,inhibition,[6],-5.52%
same,inhibition,[7],-4.79%
same,inhibition,[10],-1.9%
same,inhibition,[11],-1.61%
same,inhibition,[12],-2.77%
same,inhibition,[13],-3%
same,inhibition,[14],-5.37%
same,inhibition,[15],-2.8%
same,inhibition,[16],-4.22%
same,inhibition,[17],-3.57%
same,inhibition,[18],-4.95%
same,inhibition,[19],-3.57%
same,inhibition,[20],1.18%
COC(=O)Nc1nc2ccc(Sc3ccc(NC(=O)Nc4cc(C(F)(F)F)ccc4F)cc3)cc2[nH]1,inhibition,[1],79.9%
same,inhibition,[2],3.25%
same,inhibition,[3],11.3%
same,inhibition,[4],6.3%
same,inhibition,[5],57.2%
same,inhibition,[6],0.24%
same,inhibition,[7],1.41%
same,inhibition,[8],1.95%
same,inhibition,[10],1.93%
same,inhibition,[11],1.11%
same,inhibition,[12],0.33%
same,inhibition,[13],-0.58%
same,inhibition,[14],-1.07%
same,inhibition,[15],-3.15%
same,inhibition,[16],0.25%
same,inhibition,[17],4%
same,inhibition,[18],2.1%
same,inhibition,[19],2.77%
same,inhibition,[20],3.12%
COc1ccc2ncn(-c3cc(O[C@H](C)c4ccccc4Cl)c(C(N)=O)s3)c2c1,inhibition,[1],12%
same,inhibition,[2],0.01%
same,inhibition,[3],0.43%
same,inhibition,[4],-2.13%
same,inhibition,[5],-1.28%
same,inhibition,[6],2.78%
same,inhibition,[7],2.8%
same,inhibition,[8],1.62%
same,inhibition,[9],4.43%
same,inhibition,[10],2.82%
same,inhibition,[11],3.7%
same,inhibition,[12],2.74%
same,inhibition,[13],1.59%
same,inhibition,[14],-0.72%
same,inhibition,[15],4.65%
same,inhibition,[16],-0.16%
same,inhibition,[17],5.18%
same,inhibition,[18],1.57%
same,inhibition,[19],4.59%
same,inhibition,[20],-1.86%
